The source of these data is PubChem BioAssay (NCATS).

Test [1] concerns the target Calcium and integrin-binding protein 1 (Homo sapiens) (UniProt Q99828). Kind of test: Primary qHTS for Identification of Calcium Integrin Binding Protein 1 (CIB1) Competitor (AID 1508620).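 Also: GST tagged CIB1 binding a fluorescein labelled alphaIIb integrin peptide tracer; top concentration of the series differs between compounds.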 The method in brief: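 Fluorescence polarization competition: CIB1-GST (1 uM final) preincubated with compound 15 min at room temperature, then FITC-labeled alphaIIb peptide (100 nM final) added for another 15 min. Polarization read at Ex 480/Em 540.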
(Quantitative high-throughput screening tests each substance at several concentrations.)

Test [2] in a line: Counterscreen qHTS for small molecule stabilizers of the endoplasmic reticulum resident proteome: GLuc-NoTag assay (AID 1508627). Also: potency is read from the fitted curve at half-maximal effect. The settings on record: Gaussia luciferase NoTag secretion counterscreen, luminescence; thapsigargin 100 nM for final 4 h. The method in brief:
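SH-SY5Y cells stably expressing constitutively secreted GLuc (no SERCaMP tag) were pre-incubated 5 h, treated with compound for 19 h, then 100 nM thapsigargin for 4 h at 37C; medium GLuc read by coelenterazine luminescence.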
A general note: Counterscreens check selectivity or assay interference.

“And” between values parts separate entries of the source, which are not always exact repeats. Equal entries are not always repeated. Records with an inconclusive call do not appear. A call without a number means that no potency is given here. A number with no mark means an inactive call. The source made the active and inactive calls. Calls follow the shape of the dose curve; as a rule, active = well fitted curve in the direction sought with a large enough effect; inconclusive = small, poorly fitted or top-dose-only effect, or another doubt; inactive = no such curve, though single readings can be large; an effect the other way counts as inactive or inconclusive.

Chain of Calcium and integrin-binding protein 1 (Homo sapiens) (Q99828 whole entry, looked up): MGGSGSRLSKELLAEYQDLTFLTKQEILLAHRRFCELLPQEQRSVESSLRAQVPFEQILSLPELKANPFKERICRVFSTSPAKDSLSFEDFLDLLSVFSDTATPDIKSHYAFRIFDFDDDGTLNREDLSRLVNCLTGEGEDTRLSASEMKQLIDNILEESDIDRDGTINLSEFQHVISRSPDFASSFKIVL

On to `Cc1cc(O)c(C(C)C)cc1O[C@@H]1O[C@H](CO)[C@@H](O)[C@H](O)[C@H]1O`, for which the Potency result in test [1] was “inactive”.

`CC1=C(CC(=O)O)c2cc(F)ccc2C1=Cc1ccc(S(C)(=O)=O)cc1`: the Potency entry in test [1] is “inactive”.

As for `COc1ccccc1[C@@H]1C2=C(CC(C)(C)CC2=O)Nc2n[nH]c(C(F)(F)F)c21`, in test [1], the Potency result was “inactive”.

In the case of `C=C1C(=O)OC2CC(C)=C(C(C)CCCO[C@@H]3O[C@H](CO)[C@@H](O)[C@H](O)[C@H]3O)C(O)C12` (stereo not given in full), the Potency result in test [1] is “inactive”.

`C[C@@H]1CC[C@]2(C(=O)O[C@@H]3O[C@H](CO)[C@@H](O)[C@H](O)[C@H]3O)CC[C@]3(C)C(=CCC4[C@@]5(C)C[C@@H](O)[C@H](O)C(C)(C)C5CC[C@]43C)C2[C@]1(C)O` (stereo not given in full): the Potency result in test [1] is “inactive”.

`CC1CCC2C(C)(C)CC(C)(CO)C2(O)C1C(=O)O` (stereo not given): the Potency entry in test [1] is “inactive”.

On to `CC(C)c1ccc(CC(=O)N2CCC[C@@H](c3cccc(OC(C)(C)C(=O)O)c3)C2)cc1`, for which the Potency entry in test [1] was “inactive”.

`C=C1CCC2(OC1)OC1CC3C4CC=C5CC(O)CC(O[C@@H]6OC[C@@H](O)[C@H](O)[C@H]6O)C5(C)C4CCC3(C)C1(O)C2C` (stereo not given in full): the Potency entry in test [1] was “inactive”.

As to `CC1OC(O[C@H]2[C@@H](O)C[C@@]3(C)C([C@H](O)C[C@]4(C)C3CC=C3C5CC(C)(C)CC[C@]5(C(=O)OC5OC(CO)C(O)C(O)C5OC5OCC(OC6OCC(OC7OCC(O)C(O)C7O)C(O)C6O)C(OC6OCC(O)(CO)C6O)C5O)CC[C@]34C)[C@]2(C)CO)C(O)C(O)C1O` (stereo not given in full), the activity change, negative = inhibition in test [1] was -4.55% [at 12.4 µM].

On to `C=C1CCC2C(C)(C)C(O)CCC2(C)C1CCC(C)CCOC(=O)CCC(=O)O` (stereo not given), for which the Potency entry in test [1] is “inactive”.

Turning to `CC1CCC2(C(=O)OC3OC(CO)C(O)C(O)C3O)CCC3(C(=O)O)C(=CCC4C5(C)CCC(OC6OC(C)C(O)C(O)C6O)C(C)(C)C5CCC43C)C2C1C` (stereo not given), in test [1], the Potency result is “inactive”.

`CC(C)(C)NCc1cc(Nc2ccnc3cc(Cl)ccc23)c2c(c1O)CCCC2`: the activity change, negative = inhibition in test [1] was -3.89% [at 1.07 µM].

On to `C=C(C)C(C)C1OC23CC4(CO2)C(CCC2C5(C)CCC(OC6OCC(O)C(OC7OC(CO)C(O)C(OC8OCC(O)C(O)C8O)C7O)C6OC6OC(CO)C(O)C6O)C(C)(C)C5CCC24C)C3C(C)(O)C1OC(C)=O` (stereo not given), for which the Potency result in test [1] was “inactive”.

`N#Cc1ccc2[nH]c(O)c(-c3ccc(CN4CCOCC4)cn3)c2c1`: the Potency result in test [1] was “inactive”.

Take `COC(=O)C1=C(C)NC(C)=C(C(=O)OCCCN2CCC(c3ccccc3)(c3ccccc3)CC2)[C@H]1c1cccc([N+](=O)[O-])c1`: in test [2], the Potency is 39.8 µM (active) and 44.7 µM (active).
